Bioassay records (PubChem BioAssay)
Pf growth 96h: inhibits malaria parasite growth, 96 h. hit rate 6.9% among 320,000. P. falciparum luciferase reporter growth, 96 h. Potency, µM (highest dose often 28.7 µM), without a hit: top-dose activity change, negative = inhibition, usual class: inhibitors; further: potency means the concentration at half of the fitted maximal effect; on the % scale 0 is the no-effect control and ±100 the full control effect
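96 h incubation, 37 C, 5% CO2, of luciferase-reporter P. falciparum-infected RBCs (2% hematocrit, 0.05% parasitemia final) with test compounds; endpoint luminescence.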
HCV inhibitor: blocks hepatitis C virus | Huh7.5.1 HCVcc-Cre infection, luciferase reporter, 44 h | Potency, µM (highest dose often 41.8 µM), for the others: top-dose activity change, negative = inhibition, most hits filed as inhibitors | hit rate 3.4% among 340,000 | AID 651820; further: potency means the concentration at half of the fitted maximal effect; on the % scale 0 is the no-effect control and ±100 the full control effect
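Infectious HCV cell culture screen: compound-treated cells (1,000/well, pre-plated 4 h) are infected with HCVcc-Cre at roughly 0.5 moi and grown 44 h. Infection is quantified by luciferase signal after 15 min substrate incubation at room temperature.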
AMA1 RON2 block: inhibitors of Plasmodium falciparum AMA1-RON2 interaction; Potency, µM (doses to about 58.2 µM), for the others: at the highest dose activity change, negative = inhibition, most hits filed as inhibitors; AlphaScreen AMA1-biotinylated RON2 peptide binding; hit rate 0.2% among 360,000;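 further: potency means the concentration at half of the fitted maximal effect; 0% = vehicle wells and -100% = peptide control; nearly all actives have a fitted effect of over 45% in size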
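AMA1 (3D7) with his tag at 25 nM final met compounds first, then biotinylated RON2 peptide at 25 nM; detection used donor plus acceptor beads, 10 µg/mL apiece, read by AlphaScreen after 30 min at room temperature.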
Pf growth 48h: inhibits P. falciparum growth in the first generation, 48 h. AID 504832. P. falciparum luciferase growth in erythrocytes, 48 h. Potency, µM (highest dose often 28.7 µM), inactives show at the highest dose activity change, negative = inhibition, actives largely listed as inhibitors. hit rate 5.9% among 310,000; further: potency means the concentration at half of the fitted maximal effect; on the % scale 0 is the no-effect control and ±100 the full control effect
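Growth was read as firefly luciferase luminescence after a 48 h, 37 C, 5% CO2 exposure of compounds to reporter-bearing P. falciparum cultures (0.1% parasitemia, 2% hematocrit final) in Albumax-supplemented RPMI 1640.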
Cycloheximide cs: counter-screen for Shiga toxin inhibitors: cycloheximide protein synthesis inhibition; cell reporter, cycloheximide protein synthesis inhibition counterscreen; hit rate 12% among 300,000; AID 2314; max response, %; in the data active means max response mostly above about 13%, no sharp cut-off; inactive means mostly below about 14%; further: read at 38.3 µM for the half of the compounds with a filed dose; 0% is about no effect
Shiga toxin inh: inhibitors of Shiga toxin in Vero cells | Vero cells, Shiga toxin protein synthesis inhibition reporter | inhibition, % at 38.7 µM | hit rate 9.2% among 290,000; in the data active means inhibition mostly above about 28%, no sharp cut-off; inactive means mostly below about 43%; further: 0% is about no effect
* = called active by the depositor. Shown are actives, neighbours in structure and some others; about 21% of the full set was active somewhere. Unless noted, the call rests on the fitted dose curve; in most records, active means well fitted curve in the direction sought with a large enough effect; inconclusive means small, poorly fitted or top-dose-only effect, or another doubt; inactive means no such curve, though single readings can be large; an effect the other way counts as inactive or inconclusive.

For CC1Nc2ccccc2C(=O)N1NC(=O)c1ccc(Br)cc1 (stereo unspecified) the results were Pf growth 96h 8.28µM*, HCV inhibitor 16.8%, AMA1 RON2 block -3.1%, Pf growth 48h 28.7%, Cycloheximide cs 4.7 and Shiga toxin inh -4.5.
`O=C(NN=Cc1ccc(N(CCCl)CCCl)cc1)c1cccc([N+](=O)[O-])c1` gave HCV inhibitor inconclusive and AMA1 RON2 block 43.6%.
For Cn1c(-c2ccccc2)c[n+]2c1-c1ccccc1C2 the results were Pf growth 96h inconclusive, HCV inhibitor 11.2µM*, AMA1 RON2 block -0.5%, Pf growth 48h 0.586µM*, Cycloheximide cs 11.5 and Shiga toxin inh 2.1.
For Cc1cc(CN(C)Cc2c(C(=O)N3CCCCCCC3)nc3ccc(Cl)cn23)n[nH]1 the results were Pf growth 96h inconclusive, HCV inhibitor 5.2%, AMA1 RON2 block -13.8%, Pf growth 48h inconclusive, Cycloheximide cs -2.1 and Shiga toxin inh -2.7.
Screening Cc1ccc(Nc2ncnc(-n3cccc3)n2)cc1Cl returned Pf growth 96h 171.8%, HCV inhibitor -13.5%, AMA1 RON2 block -9.0%, Pf growth 48h 280.4%, Cycloheximide cs 32.0* and Shiga toxin inh 79.6*.
Screening CC1CCCC(C)N1C(=O)COc1ccc([N+](=O)[O-])cc1Cl (stereo unspecified) returned Pf growth 96h -6.6%, HCV inhibitor inconclusive, AMA1 RON2 block 3.4%, Pf growth 48h 7.5%, Cycloheximide cs 18.4 and Shiga toxin inh 18.7.
Cc1cc(C)c(C(=O)c2ccc(C(=O)NC(C)(C)C)cc2)c(C)c1 was read as Pf growth 96h 3.29µM*, HCV inhibitor inconclusive, AMA1 RON2 block 9.5%, Cycloheximide cs -1.5 and Shiga toxin inh -10.1.
`COc1ccc(/C=C/C(=O)NC(=S)Nc2cc3oc4ccccc4c3cc2OC)cc1` gave Pf growth 96h 20.8%, HCV inhibitor 7.8%, AMA1 RON2 block 5.9%, Pf growth 48h -3.7%, Cycloheximide cs 6.6 and Shiga toxin inh 11.4.
Screening CCOC(=O)c1c(NC(=O)Nc2ccc(Cl)cc2)sc(C)c1C returned Pf growth 96h 43.5%, HCV inhibitor -14.5%, AMA1 RON2 block -12.9%, Pf growth 48h -4.6%, Cycloheximide cs -4.7 and Shiga toxin inh -3.4.
For CCOc1ccc(NC(=O)CN(c2cc(C)cc(C)c2)S(=O)(=O)c2c(C)noc2C)cc1 the results were Pf growth 96h inconclusive, HCV inhibitor inconclusive, AMA1 RON2 block 0.7%, Pf growth 48h 6.7%, Cycloheximide cs 3.4 and Shiga toxin inh -7.3.
N=c1c(C(=O)NCC2CCCO2)cc2c(=O)n3ccccc3nc2n1C1CCCCC1 (stereo unspecified) was read as Pf growth 96h 2.62µM*, HCV inhibitor 0.5%, AMA1 RON2 block -0.2%, Pf growth 48h -6.8%, Cycloheximide cs -0.5 and Shiga toxin inh -4.4.
`COC(=O)c1cc(NC(=O)c2cc(C(C)(C)C)nn2Cc2ccc(F)cc2)ccc1N1CCOCC1` gave Pf growth 96h -11.0%, HCV inhibitor 10µM*, AMA1 RON2 block 0.0%, Pf growth 48h 6.57µM*, Cycloheximide cs 8.3 and Shiga toxin inh 14.4.
Screening C[C@H](O)[C@@H]1CN2CCc3c([nH]c4ccccc34)[C@@H]2C[C@@H]1N(C)Cc1cc(Cl)cc(Cl)c1 returned AMA1 RON2 block -21.9%.
For CC(C)OC(=O)c1c(N)n(CCCN2CCOCC2)c2nc3ccccc3nc12 the results were Pf growth 96h inconclusive, HCV inhibitor 9.2%, AMA1 RON2 block 8.1%, Cycloheximide cs -1.8 and Shiga toxin inh -12.0.
`CC(=O)Nc1sc2c(c1C(c1ccccn1)N1CCCC1)CCCC2` (stereo unspecified) gave Pf growth 96h 10.4µM*, HCV inhibitor 13.4%, AMA1 RON2 block 65.9%, Pf growth 48h 9.28µM*, Cycloheximide cs 17.6 and Shiga toxin inh 3.4.
Cc1sc(N/N=C/c2ccco2)nc1-c1ccccc1 was read as Pf growth 96h inconclusive, HCV inhibitor inconclusive, AMA1 RON2 block 19.0%, Pf growth 48h inconclusive, Cycloheximide cs 26.8* and Shiga toxin inh 90.9*.
`O=C(O)c1ccccc1C(=O)Nn1cnnc1` gave Pf growth 96h 4.7%, HCV inhibitor -5.1%, AMA1 RON2 block -1.2%, Pf growth 48h -6.9%, Cycloheximide cs -3.5 and Shiga toxin inh -19.1.
`CNCCc1c(C)n[nH]c1C` gave Pf growth 96h 11.7µM*, HCV inhibitor 7.9%, AMA1 RON2 block 8.2%, Pf growth 48h 0.2%, Cycloheximide cs -0.7 and Shiga toxin inh -13.3.
Screening CCCCNC(=S)NNC(=O)c1ccc2c(c1)OCO2 returned Pf growth 96h 15.4%, HCV inhibitor 2.3%, AMA1 RON2 block 34.4%, Pf growth 48h 25.9%, Cycloheximide cs 1.5 and Shiga toxin inh -9.3.
Screening S=c1[nH]cc(-c2ccccc2)[nH]1 returned Pf growth 96h inconclusive, HCV inhibitor -8.2%, AMA1 RON2 block 76.2%, Pf growth 48h 49.9%, Cycloheximide cs 39.3* and Shiga toxin inh 34.4*.
`O=C(NCC1CCCO1)C(c1ccc(F)cc1)N(CCCN1CCOCC1)C(=O)c1ccc(-c2ccccc2)[nH]1` (stereo unspecified) gave Pf growth 96h 8.8%, HCV inhibitor 3.8%, AMA1 RON2 block -13.6%, Pf growth 48h 13.1µM*, Cycloheximide cs -1.7 and Shiga toxin inh -8.9.
Cc1ccc(NC(=O)c2ccc(COc3ccccc3)o2)nc1 was read as Pf growth 96h 86.2%, HCV inhibitor -14.4%, AMA1 RON2 block -6.0%, Pf growth 48h 44.0%, Cycloheximide cs 26.2* and Shiga toxin inh 54.6*.
For CCC(C)NC(=O)CSc1nc2ccccc2c(=O)n1Cc1ccc(OC)cc1 (stereo unspecified) the results were Pf growth 96h 1.65µM*, HCV inhibitor -23.0%, AMA1 RON2 block 38.9%, Cycloheximide cs 2.7 and Shiga toxin inh 11.6.
For Cc1ccc(NC(=O)Nc2cc(S(C)(=O)=O)ccc2Cl)cc1 the results were Pf growth 96h 150.7%, HCV inhibitor -8.9%, AMA1 RON2 block 1.9%, Pf growth 48h 91.3%, Cycloheximide cs 36.1* and Shiga toxin inh 78.0*.
For O=C(Nc1nccs1)c1sc2cc(Cl)ccc2c1Cl the results were Pf growth 96h inactive, HCV inhibitor 3.0%, AMA1 RON2 block 5.0%, Pf growth 48h 157.4%, Cycloheximide cs 38.5* and Shiga toxin inh 63.1*.
Screening COc1ccc(CCN(C)C(=O)CN2C(=O)NC3(CCCCC3C)C2=O)cc1OC (stereo unspecified) returned Pf growth 96h -1.4%, HCV inhibitor -0.6%, AMA1 RON2 block -16.9% and Pf growth 48h -17.1%.
Screening CCCn1nnc(NC(=O)COc2ccccc2Cl)n1 returned HCV inhibitor -1.2%, AMA1 RON2 block 0.0%, Pf growth 48h 17.5%, Cycloheximide cs 24.3* and Shiga toxin inh 61.9*.
